# Results reported in PubChem BioAssay (Tox21).
# A number with no mark means an inactive call. Records with an inconclusive call do not appear. A call without a number means that no potency is given here. Activity calls are given as the source filed them. Unless noted, the call rests on the fitted dose curve.
# Columns and labels:
# [1] = Nuclear factor erythroid 2-related factor 2/antioxidant responsive element (Nrf2/ARE) small molecule agonists: qHTS cell viability counter screen in human keratinocytes (AID 1919968; active means well fitted curve in the direction sought with a large enough effect in the repeat runs; an effect the other way counts as inactive or inconclusive; further: nearly all actives have a fitted effect of over 55% in size)
# Summary of the method: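 KeratinoSens HaCaT cells, 1,500/well, preincubated 5 h, then exposed to compounds in DMSO for 23 h at 37 C/5% CO2. Viability read as CellTiter-Fluor fluorescence after 1 h, in the same wells as the ARE-luciferase read.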
# [2] = Nuclear factor erythroid 2-related factor 2/antioxidant responsive element (Nrf2/ARE) small molecule agonists: luciferase reporter gene qHTS assay in human keratinocytes (AID 1919969); further: nearly all actives have a fitted effect of over 35% in size; further: potency means the concentration at half of the fitted maximal effect
# [3] = biological target: Gonadotropin-releasing hormone receptor (Homo sapiens) (UniProt P30968); assay: Human gonadotropin-releasing hormone receptor (GnRHR) small molecule agonists, calcium flux assay in GnRHR-HEK293 cells (AID 1920063); further: nearly all actives have a fitted effect of over 35% in size
# Sequence of Gonadotropin-releasing hormone receptor (Homo sapiens) (P30968 whole entry, looked up): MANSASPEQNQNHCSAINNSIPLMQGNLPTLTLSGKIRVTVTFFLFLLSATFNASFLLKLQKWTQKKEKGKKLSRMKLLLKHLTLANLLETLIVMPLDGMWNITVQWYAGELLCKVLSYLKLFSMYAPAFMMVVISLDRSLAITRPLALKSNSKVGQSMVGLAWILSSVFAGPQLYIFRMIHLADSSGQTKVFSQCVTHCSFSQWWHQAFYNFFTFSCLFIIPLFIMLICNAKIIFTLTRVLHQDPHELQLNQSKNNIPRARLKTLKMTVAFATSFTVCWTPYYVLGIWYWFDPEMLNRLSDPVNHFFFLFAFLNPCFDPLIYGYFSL
# Summary of the method: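 HEK293 cells stably expressing human GnRHR were dye-loaded for 1 h at 37 C. Compound was added in agonist mode and fluorescence (Ex/Em 480/540) recorded kinetically for 3 min. Fifteen concentrations, triplicates.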
# [4] = biological target: KiSS-1 receptor (Homo sapiens) (UniProt Q969F8); assay: Human kisspeptin (KISS1R) small molecule agonists, calcium flux assay in KISS1R-HEK293 cells (AID 1920064; active means well fitted curve in the direction sought with a large enough effect in the repeat runs; an effect the other way counts as inactive or inconclusive)
# Sequence of KiSS-1 receptor (Homo sapiens) (Q969F8 whole entry, looked up): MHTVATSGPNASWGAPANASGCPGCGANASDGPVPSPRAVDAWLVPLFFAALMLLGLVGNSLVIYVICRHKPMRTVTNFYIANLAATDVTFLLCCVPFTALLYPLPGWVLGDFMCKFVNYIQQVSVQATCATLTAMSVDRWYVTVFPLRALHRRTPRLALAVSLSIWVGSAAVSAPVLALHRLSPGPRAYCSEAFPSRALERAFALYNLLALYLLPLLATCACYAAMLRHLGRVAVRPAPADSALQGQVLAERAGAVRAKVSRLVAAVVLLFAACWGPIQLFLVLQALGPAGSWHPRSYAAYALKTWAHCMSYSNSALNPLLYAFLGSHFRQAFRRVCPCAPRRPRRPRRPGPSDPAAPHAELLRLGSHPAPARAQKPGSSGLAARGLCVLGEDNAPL
# Summary of the method: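 HEK293 cells stably expressing human KISS1R were loaded with calcium dye for 1 h at 37 C, then given compound; fluorescence (Ex/Em 480/540) was read kinetically for 3 min. Fifteen concentrations, triplicate.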
# [5] = G protein-coupled receptor (GPCR) small molecule agonists, calcium flux assay: HEK293 wild type cell line counter screen (AID 1920065)
# Summary of the method: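 Wild-type HEK293 cells plated 18 h, loaded with calcium dye 1 h at 37 C, then compounds added in agonist mode (ATP as positive control). Kinetic fluorescence Ex/Em 480/540 recorded 3 min at 1 sec intervals; 15 concentrations, triplicate.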
# [6] = p53 small molecule agonists, cell-based qHTS assay with human liver microsomes (AID 1963577)
# Summary of the method: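 p53RE-bla reporter cells were pre-incubated 5 h at 37 C, then treated with compounds plus human liver microsomes (0.5 mg/mL final) and NADPH (0.5 mg/mL final) for 16 h at 37 C. Beta-lactamase activity was read by LiveBLAzer fluorescence after 2 h at room temperature.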
# [7] = p53 small molecule agonists, cell-based qHTS assay with rat liver microsomes (AID 1963578)
# Summary of the method: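 p53RE-bla cells were exposed to compounds together with rat liver microsomes (0.5 mg/mL final) and NADPH (0.5 mg/mL final) for 16 h at 37 C, then read by LiveBLAzer beta-lactamase fluorescence after 2 h at room temperature.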
# [8] = p53 small molecule agonists, cell-based qHTS assay with human liver microsomes: qHTS cell viability counter screen (AID 1963579); further: nearly all actives have a fitted effect of over 45% in size
# Summary of the method: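 p53RE-bla cells (4,000/well) were pre-incubated 5 h at 37 C, then given compounds in DMSO plus human liver microsomes (0.5 mg/mL final) and NADPH (0.5 mg/mL final) for 16 h at 37 C. Viability was read by CellTiter-Glo luminescence.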
# [9] = p53 small molecule agonists, cell-based qHTS assay with rat liver microsomes: qHTS cell viability counter screen (AID 1963580); further: nearly all actives have a fitted effect of over 45% in size
# Summary of the method: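 p53RE-bla HCT-116 cells were exposed 16 h at 37 C to compounds with rat liver microsomes (0.5 mg/mL) and NADPH (0.5 mg/mL). Viability was measured in the same wells as ATP content by CellTiter-Glo luminescence.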
# [10] = biological target: 5-hydroxytryptamine receptor 2A (Homo sapiens) (UniProt P28223); assay: 5-hydroxytryptamine receptor 2A (HTR2A) small molecule agonists, cell-based qHTS assay (AID 1963587); further: nearly all actives have a fitted effect of over 30% in size; further: potency means the concentration at half of the fitted maximal effect
# Sequence of 5-hydroxytryptamine receptor 2A (Homo sapiens) (P28223 whole entry, looked up): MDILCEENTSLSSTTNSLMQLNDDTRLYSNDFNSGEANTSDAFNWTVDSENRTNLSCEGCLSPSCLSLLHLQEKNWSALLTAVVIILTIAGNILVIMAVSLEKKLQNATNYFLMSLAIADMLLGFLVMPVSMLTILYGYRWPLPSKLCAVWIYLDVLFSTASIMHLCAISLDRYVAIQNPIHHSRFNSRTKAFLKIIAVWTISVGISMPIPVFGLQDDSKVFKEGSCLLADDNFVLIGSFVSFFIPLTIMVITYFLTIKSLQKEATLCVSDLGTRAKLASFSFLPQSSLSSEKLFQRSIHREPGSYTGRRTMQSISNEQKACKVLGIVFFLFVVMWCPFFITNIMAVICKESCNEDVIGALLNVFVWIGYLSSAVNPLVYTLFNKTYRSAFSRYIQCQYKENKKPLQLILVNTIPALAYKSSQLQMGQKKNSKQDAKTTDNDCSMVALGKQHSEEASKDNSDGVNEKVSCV
# Summary of the method: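 CHO cells stably expressing human HTR2A, plated 18 h, loaded with calcium dye 1 h at 37 C. Agonist mode: compounds added and intracellular calcium fluorescence recorded kinetically for 2 min at 1 sec intervals.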
# [11] = biological target: Muscarinic acetylcholine receptor M1 (Homo sapiens) (UniProt P11229); assay: Cholinergic receptor muscarinic 1 (CHRM1) small molecule antagonists, cell-based qHTS assay (AID 1963588); further: nearly all actives have a fitted effect of over 40% in size
# Sequence of Muscarinic acetylcholine receptor M1 (Homo sapiens) (P11229 whole entry, looked up): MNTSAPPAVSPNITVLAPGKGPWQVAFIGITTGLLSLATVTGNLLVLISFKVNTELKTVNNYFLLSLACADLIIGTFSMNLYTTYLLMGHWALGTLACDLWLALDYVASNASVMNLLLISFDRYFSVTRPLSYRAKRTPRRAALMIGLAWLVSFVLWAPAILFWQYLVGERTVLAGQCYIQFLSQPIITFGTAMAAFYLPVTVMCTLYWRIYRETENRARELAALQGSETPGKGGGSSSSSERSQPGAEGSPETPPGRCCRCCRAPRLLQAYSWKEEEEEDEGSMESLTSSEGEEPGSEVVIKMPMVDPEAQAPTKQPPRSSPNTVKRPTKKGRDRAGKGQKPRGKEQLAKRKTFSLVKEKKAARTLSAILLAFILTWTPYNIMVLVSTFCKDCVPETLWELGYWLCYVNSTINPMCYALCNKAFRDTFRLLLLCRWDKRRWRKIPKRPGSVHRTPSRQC
# Summary of the method: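 CHRM1-CHO calcium-flux assay, antagonist mode. Cells were seeded 18 h, dye-loaded 1 h at 37 C and given compound for 5 min at RT, then acetylcholine was added at 50nM. FDSS fluorescence was read 3 min; 15 concentrations, three runs.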
# [12] = biological target: Muscarinic acetylcholine receptor M1 (Homo sapiens) (UniProt P11229); assay: Cholinergic receptor muscarinic 1 (CHRM1) small molecule agonists, cell-based qHTS assay (AID 1963589); further: nearly all actives have a fitted effect of over 35% in size
# Summary of the method: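 CHO cells stably expressing human CHRM1 were loaded with calcium dye for 1 h at 37 C, then compound was added in agonist mode. Intracellular calcium fluorescence was followed kinetically at 1 s intervals. Fifteen concentrations were tested in three independent runs.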
# [13] = biological target: Beta-2 adrenergic receptor (Homo sapiens) (UniProt P07550); assay: Adrenergic beta2 receptor (ADRB2) small molecule antagonists, cell-based qHTS assay (AID 1963592); further: nearly all actives have a fitted effect of over 50% in size; further: potency means the concentration at half of the fitted maximal effect; on activity change, negative = inhibition: series mostly up to about 92 µM
# Sequence of Beta-2 adrenergic receptor (Homo sapiens) (P07550 whole entry, looked up): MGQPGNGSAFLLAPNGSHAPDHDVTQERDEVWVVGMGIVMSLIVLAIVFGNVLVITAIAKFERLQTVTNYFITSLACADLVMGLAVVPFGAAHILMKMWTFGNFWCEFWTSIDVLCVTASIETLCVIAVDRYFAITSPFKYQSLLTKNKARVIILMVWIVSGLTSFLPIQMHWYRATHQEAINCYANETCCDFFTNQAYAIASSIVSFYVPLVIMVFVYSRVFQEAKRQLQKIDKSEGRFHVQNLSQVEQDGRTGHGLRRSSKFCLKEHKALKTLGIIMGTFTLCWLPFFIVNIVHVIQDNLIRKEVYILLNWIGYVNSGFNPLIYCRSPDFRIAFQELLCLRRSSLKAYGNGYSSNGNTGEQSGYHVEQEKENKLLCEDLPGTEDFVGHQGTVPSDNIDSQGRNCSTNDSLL
# Summary of the method: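 Cells (CHO, stable ADRB2 overexpression) incubated 18-20hr at 37C; compounds added from DMSO; agonist mix (1nM isoproterenol, 100uM IBMX, 25uM Ro-20-1724) added; 0.5hr RT; d2-cAMP and anti-cAMP-cryptate added; 1hr RT; 665/615 nm read.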
# [14] = biological target: D(2) dopamine receptor (Homo sapiens) (UniProt P14416); assay: Dopamine D2 receptor (DRD2) small molecule antagonists, cell-based qHTS assay (AID 1963595; active means well fitted inhibition curve with a large enough effect in the signal ratio in the repeat runs, with a control signal flat; the % refers to the signal ratio; further: potency means the concentration at half of the fitted maximal effect)
# Sequence of D(2) dopamine receptor (Homo sapiens) (P14416 whole entry, looked up): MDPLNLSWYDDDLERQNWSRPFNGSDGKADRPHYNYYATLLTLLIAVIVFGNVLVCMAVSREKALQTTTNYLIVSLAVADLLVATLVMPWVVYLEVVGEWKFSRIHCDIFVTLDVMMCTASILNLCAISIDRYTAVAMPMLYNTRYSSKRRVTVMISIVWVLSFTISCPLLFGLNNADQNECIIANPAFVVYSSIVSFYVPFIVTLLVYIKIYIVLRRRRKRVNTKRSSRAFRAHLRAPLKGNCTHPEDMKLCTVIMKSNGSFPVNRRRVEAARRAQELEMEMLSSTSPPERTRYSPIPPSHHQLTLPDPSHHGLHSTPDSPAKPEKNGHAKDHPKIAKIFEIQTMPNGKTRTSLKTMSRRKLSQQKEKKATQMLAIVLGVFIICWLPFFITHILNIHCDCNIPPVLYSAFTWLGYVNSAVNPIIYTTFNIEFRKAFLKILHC
# Summary of the method: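 Antagonism was scored as restored cAMP in HEK293-DRD2 cells. These cells were stimulated with 200 nM NKH477 and 12 nM quinpirole for 30 min at room temperature, in the presence of 0.1 mM Ro20-1724.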
# [15] = p53 small molecule agonists, cell-based qHTS assay: qHTS cell viability counter screen (AID 1963581); further: nearly all actives have a fitted effect of over 45% in size
# Summary of the method: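 p53RE-bla HCT-116 cells, compounds added 5 h after plating and incubated 16 h at 37 C. Cytotoxicity measured in the same wells as intracellular ATP by CellTiter-Glo luminescence after 30 min at room temperature.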
# [16] = p53 small molecule agonists, cell-based qHTS assay (AID 1963582; active means well fitted activation curve with a large enough effect in the signal ratio in the repeat runs, not every such curve was filed as active; the % refers to the signal ratio)
# Summary of the method: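 p53RE-bla reporter cells, compounds added in DMSO after 5 h plating, incubated 16 h at 37 C. Beta-lactamase read via 2 h room-temperature LiveBLAzer B/G FRET substrate, fluorescence intensity.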
# [17] = biological target: 5-hydroxytryptamine receptor 2A (Homo sapiens) (UniProt P28223); assay: 5-hydroxytryptamine receptor 2A (HTR2A) small molecule antagonists, cell-based qHTS assay (AID 1963586); further: nearly all actives have a fitted effect of over 45% in size
# Summary of the method: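 Antagonist-mode intracellular calcium assay: DOI (4 nM) added after 5 min compound pre-incubation at room temperature to dye-loaded HTR2A-CHO cells. Fluorescence followed for 3 min, sampled every second.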
# [18] = cAMP Responsive Elements (CRE) small molecule agonists, cell-based qHTS assay (AID 1963590)
# Summary of the method: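 CRE-bla HEK 293T cells, 2,000/well in DMEM with 10% dialyzed FBS and 25 mM HEPES, pre-incubated 18 h at 37 C, then exposed to compound 3 h at 37 C. Beta-lactamase reporter read with LiveBLAzer B/G FRET substrate after 2 h at room temperature.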
# [19] = cAMP Responsive Elements (CRE) small molecule antagonists, cell-based qHTS assay (AID 1963591; active means well fitted inhibition curve with a large enough effect in the signal ratio in the repeat runs, not every such curve was filed as active; the % refers to the signal ratio)
# Summary of the method: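 CRE-bla HEK293T cells plated 18 h, then given compound plus NKH477 at 0.25 uM final for 3 h at 37C. Beta-lactamase reporter read with LiveBLAzer B/G FRET substrate after 2 h at room temperature.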
# [20] = biological target: D(2) dopamine receptor (Homo sapiens) (UniProt P14416); assay: Dopamine D2 receptor (DRD2) small molecule agonists, cell-based qHTS assay (AID 1963594); further: nearly all actives have a fitted effect of over 35% in size
# Summary of the method: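 HEK293 cells stably expressing human DRD2, pre-treated with PDE inhibitor Ro20-1724 (0.1 mM final) and compound 10 min at room temperature, then stimulated with NKH477 (200nM […]) for 30 min. cAMP read by HTRF (665/620 nm).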
smiles,measurement,setting,value
CCOC(=O)NC(=S)Nc1ccccc1NC(=S)NC(=O)OCC,Potency,[1],inactive
same,Potency,[2],54.5 µM (active)
same,Potency,[3],inactive
same,Potency,[4],inactive
same,Potency,[5],inactive
same,Potency,[6],inactive
same,Potency,[7],inactive
same,Potency,[8],inactive
same,Potency,[9],inactive
same,Potency,[10],inactive
same,Potency,[11],inactive
same,Potency,[12],inactive
same,Potency,[13],inactive
same,Potency,[14],inactive
CC(=O)C(Cl)C(=O)N(C)C (stereo not given),Potency,[1],inactive
same,Potency,[2],68.6 µM (active)
same,Potency,[3],inactive
same,Potency,[4],inactive
same,Potency,[5],inactive
same,Potency,[6],inactive
same,Potency,[7],inactive
same,Potency,[9],inactive
same,Potency,[15],inactive
same,Potency,[16],inactive
same,Potency,[17],inactive
same,Potency,[10],inactive
same,Potency,[11],inactive
same,Potency,[18],inactive
same,Potency,[19],inactive
same,Potency,[13],inactive
same,Potency,[20],inactive
same,Potency,[14],inactive
CCC1(c2ccccc2)C(=O)N=C(O)NC1=O (stereo not given),Potency,[1],inactive
same,Potency,[2],inactive
same,Potency,[3],inactive
same,Potency,[4],inactive
same,Potency,[5],inactive
same,Potency,[6],inactive
same,Potency,[7],inactive
same,Potency,[8],inactive
same,Potency,[9],inactive
same,Potency,[16],inactive
same,Potency,[18],inactive
same,Potency,[19],inactive
same,Potency,[13],inactive
same,Potency,[20],inactive
same,Potency,[14],inactive
CCCCCCCCCCCCN=C(N)N,"activity change, negative = cytotoxicity",[1],-1.49% [at 3.27 µM]
same,"activity, positive = activation",[2],-21.7% [at 3.27 µM]
same,activity change,[3],"1.72% [at 2.04 µM, active compounds read high]"
same,activation,[4],1.8% [at 2.72 µM]
same,activation,[5],0.159% [at 2.04 µM]
same,activation,[6],0.2% [at 2.33 µM]
same,activation,[7],0.708% [at 2.33 µM]
same,"activity change, negative = cytotoxicity",[8],-3.65% [at 2.33 µM]
same,"activity change, negative = cytotoxicity",[15],10.9% [at 2.33 µM]
same,activation,[16],-3.75% [at 2.33 µM]
same,activation,[10],-1.31% [at 2.65 µM]
same,"activity, negative = inhibition",[11],8.27% [at 2.17 µM]
same,activation,[12],-0.462% [at 2.72 µM]
same,"activity change, negative = inhibition",[19],1.77% [at 3.27 µM]
same,"activity change, negative = inhibition",[13],-9.86% [at 3.27 µM]
same,activation,[20],-4% [at 3.27 µM]
same,"activity change, negative = inhibition",[14],-0.313% [at 3.28 µM]
CCO[C@H]1O[C@@H]2OC3(C)CC[C@H]4[C@H](C)CC[C@@H]([C@H]1C)[C@@]24OO3,Potency,[1],inactive
same,Potency,[2],inactive
same,Potency,[3],inactive
same,Potency,[4],inactive
same,Potency,[5],inactive
same,Potency,[6],inactive
same,Potency,[7],inactive
same,Potency,[8],inactive
same,Potency,[15],inactive
same,Potency,[16],inactive
same,Potency,[17],inactive
same,Potency,[11],inactive
same,Potency,[12],inactive
same,Potency,[18],inactive
same,Potency,[13],inactive
same,Potency,[20],inactive
same,Potency,[14],inactive
c1cc[c]([Sb]([c]2ccccc2)[c]2ccccc2)cc1,Potency,[1],inactive
same,Potency,[2],12.2 µM (active)
same,Potency,[3],inactive
same,Potency,[4],inactive
same,Potency,[5],inactive
same,Potency,[6],inactive
same,Potency,[7],inactive
same,Potency,[8],inactive
same,Potency,[9],inactive
same,Potency,[17],inactive
same,Potency,[10],inactive
same,Potency,[11],inactive
same,Potency,[12],inactive
same,Potency,[20],inactive
C[C@H]1CNCCc2ccc(Cl)cc21,Potency,[1],inactive
same,Potency,[2],inactive
same,Potency,[3],inactive
same,Potency,[4],inactive
same,Potency,[5],inactive
same,Potency,[6],inactive
same,Potency,[7],inactive
same,Potency,[8],inactive
same,Potency,[9],inactive
same,Potency,[16],inactive
same,Potency,[12],inactive
same,Potency,[18],inactive
same,Potency,[19],inactive
same,Potency,[13],23.7 µM (active)
same,Potency,[20],inactive
same,Potency,[14],inactive
O=C1NCN(c2ccccc2)C12CCN(CC1COc3ccccc3O1)CC2 (stereo not given),Potency,[1],inactive
same,Potency,[2],inactive
same,Potency,[3],inactive
same,Potency,[4],inactive
same,Potency,[5],inactive
same,Potency,[6],inactive
same,Potency,[7],inactive
same,Potency,[8],inactive
same,Potency,[15],inactive
same,Potency,[10],0.0425 µM (active)
same,Potency,[11],inactive
same,Potency,[12],inactive
same,Potency,[20],inactive
same,Potency,[14],0.0376 µM (active)
